Sampled rows, rich in hits. Any-hit rate of the full collection: about 9%.
JMJD2A Tudor: qHTS Assay for Inhibitors of JMJD2A-Tudor Domain; 390,000 tested, 4.4% active; Lysine-specific demethylase 4A (Homo sapiens), O75164; Potency, µM (titrated, usually from 114 µM), usual class: inhibitors; AlphaScreen JMJD2A-Tudor / H3K4me3 peptide binding; further: nearly all actives have a fitted effect of over 50% in size
ALOX12 inh: Primary qHTS assay for inhibitors of human arachidonate 12S-lipoxygenase (ALOX12): Round 2; purified 12hLO, xylenol orange hydroperoxide absorbance; Potency, µM (top dose mostly 108 µM), hits mostly inhibitors; Polyunsaturated fatty acid lipoxygenase ALOX12 (Homo sapiens), P18054; 580,000 tested, 1.1% active; AID 1671190, 2021
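Hydroperoxide product was detected by ferrous iron/xylenol orange as the 573 to 405 nm absorbance ratio. Arachidonic acid at 40 uM (final) was turned over for 30 min at room temperature by 150 nM human 12hLO, pH 7.0 Hepes buffer, after 15 min compound preincubation.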
G9a inh: qHTS Assay for Inhibitors of Histone Lysine Methyltransferase G9a. Potency, µM (highest dose often 102 µM), actives largely listed as inhibitors. 350,000 tested, 8.8% active. G9a H3K9 monomethylation, AlphaScreen, 2 h. AID 504332, 2011; further: nearly all actives have a fitted effect of over 75% in size
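G9a (20 nM) was preincubated 15 min with compound, then reacted 2 h at room temperature with 500 nM biotin-H3K9 peptide and 20 µM SAM. Monomethyl-H3K9 detected by AlphaScreen using anti-H3K9me1 antibody.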
PLK1 PBD inh: qHTS for Inhibitors of PLK1-PDB (polo-like kinase 1 - polo-box domain): Primary Screen; Potency, µM, usual class: inhibitors; 360,000 tested, 2.8% active; Plk1 PBD binding of FITC phosphopeptide, fluorescence polarization; further: series mostly up to about 57 µM; nearly all actives have a fitted effect of over 65% in size
BAZ2B inh: qHTS Assay for Inhibitors of BAZ2B; Potency, µM (titrated, usually from 114 µM), most hits filed as inhibitors; 360,000 tested, 4.4% active; AlphaScreen BAZ2B-H3K14Ac peptide displacement; further: nearly all actives have a fitted effect of over 60% in size
Target sequence (Q9UIF8 whole entry, looked up): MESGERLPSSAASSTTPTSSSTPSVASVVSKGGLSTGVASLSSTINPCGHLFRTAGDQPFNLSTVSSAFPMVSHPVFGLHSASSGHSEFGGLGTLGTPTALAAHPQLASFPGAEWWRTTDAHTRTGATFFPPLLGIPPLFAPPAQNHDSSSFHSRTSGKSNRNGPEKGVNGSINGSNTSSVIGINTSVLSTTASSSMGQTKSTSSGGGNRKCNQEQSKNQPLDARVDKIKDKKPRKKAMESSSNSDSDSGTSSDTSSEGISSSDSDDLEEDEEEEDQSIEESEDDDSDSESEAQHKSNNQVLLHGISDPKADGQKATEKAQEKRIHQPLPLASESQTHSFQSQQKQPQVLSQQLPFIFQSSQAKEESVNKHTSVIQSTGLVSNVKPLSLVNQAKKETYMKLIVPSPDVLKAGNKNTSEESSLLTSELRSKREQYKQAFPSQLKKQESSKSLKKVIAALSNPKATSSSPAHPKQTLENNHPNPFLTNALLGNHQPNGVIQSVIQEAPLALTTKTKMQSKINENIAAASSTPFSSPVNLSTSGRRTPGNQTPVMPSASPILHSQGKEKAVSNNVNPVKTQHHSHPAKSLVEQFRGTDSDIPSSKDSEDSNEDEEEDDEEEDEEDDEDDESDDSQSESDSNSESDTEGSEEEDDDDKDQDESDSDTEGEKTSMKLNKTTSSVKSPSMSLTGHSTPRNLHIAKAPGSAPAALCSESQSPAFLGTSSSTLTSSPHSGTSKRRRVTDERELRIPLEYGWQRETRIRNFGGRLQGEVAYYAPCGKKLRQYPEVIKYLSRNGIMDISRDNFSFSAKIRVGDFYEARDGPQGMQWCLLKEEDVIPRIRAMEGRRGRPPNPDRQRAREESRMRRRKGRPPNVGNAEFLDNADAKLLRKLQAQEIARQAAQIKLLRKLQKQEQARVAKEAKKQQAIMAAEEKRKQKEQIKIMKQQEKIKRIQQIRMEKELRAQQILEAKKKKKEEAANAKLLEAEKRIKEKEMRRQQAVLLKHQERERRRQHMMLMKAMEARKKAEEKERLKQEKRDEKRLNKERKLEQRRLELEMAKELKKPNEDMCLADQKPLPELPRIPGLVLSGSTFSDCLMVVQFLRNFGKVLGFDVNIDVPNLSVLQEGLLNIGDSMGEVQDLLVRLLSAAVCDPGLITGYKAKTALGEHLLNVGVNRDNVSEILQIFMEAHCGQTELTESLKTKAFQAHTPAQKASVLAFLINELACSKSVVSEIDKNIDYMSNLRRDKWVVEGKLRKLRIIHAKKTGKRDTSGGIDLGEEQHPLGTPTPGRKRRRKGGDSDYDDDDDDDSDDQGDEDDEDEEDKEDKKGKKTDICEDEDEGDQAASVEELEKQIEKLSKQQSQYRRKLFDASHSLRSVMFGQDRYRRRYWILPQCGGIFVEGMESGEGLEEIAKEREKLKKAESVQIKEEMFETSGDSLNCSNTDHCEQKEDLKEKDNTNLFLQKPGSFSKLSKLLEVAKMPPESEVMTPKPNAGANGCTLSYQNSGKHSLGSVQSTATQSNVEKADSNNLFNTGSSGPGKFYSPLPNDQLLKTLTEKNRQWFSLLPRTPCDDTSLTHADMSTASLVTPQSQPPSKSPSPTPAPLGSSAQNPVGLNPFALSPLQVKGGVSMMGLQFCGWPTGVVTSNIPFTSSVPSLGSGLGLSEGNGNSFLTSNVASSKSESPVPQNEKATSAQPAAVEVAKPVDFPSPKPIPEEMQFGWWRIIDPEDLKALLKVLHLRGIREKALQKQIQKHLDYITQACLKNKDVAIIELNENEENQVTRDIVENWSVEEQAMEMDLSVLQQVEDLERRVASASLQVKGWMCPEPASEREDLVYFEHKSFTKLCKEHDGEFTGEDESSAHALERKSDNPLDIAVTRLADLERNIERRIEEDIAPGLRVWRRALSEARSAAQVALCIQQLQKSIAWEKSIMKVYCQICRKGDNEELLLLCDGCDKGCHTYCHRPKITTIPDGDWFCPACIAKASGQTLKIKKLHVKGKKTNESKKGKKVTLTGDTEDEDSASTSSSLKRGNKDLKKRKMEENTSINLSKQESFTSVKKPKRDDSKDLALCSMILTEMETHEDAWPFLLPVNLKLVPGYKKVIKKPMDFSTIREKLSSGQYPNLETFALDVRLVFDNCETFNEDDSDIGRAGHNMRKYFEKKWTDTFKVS
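BAZ2B (50 nM) with biotin-H3(5-23)K14Ac peptide (50 nM) in PBS pH 7.4, 0.01% Tween-20, preformed 30 min, then compound 30 min at room temperature; top concentration 110uM. AlphaScreen streptavidin donor/nickel chelate acceptor beads (10 ug/mL final), 20 min dark, signal read.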
HP1b chromo inh: HTS for Inhibitors of HP1-beta Chromodomain Interactions with Methylated Histone Tails. Potency, µM (titrated, usually from 114 µM), most hits filed as inhibitors. AlphaScreen HP1-beta / biotin-H3K9me3 peptide binding. 390,000 tested, 0.56% active. AID 540317, 2011; further: nearly all actives have a fitted effect of over 70% in size
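AlphaScreen: HP1-beta (50 nM) preformed 30 min with biotin-H3(1-18)K9me3 peptide (50 nM) in PBS pH 7.4, 0.01% Tween-20. Compound added for 30 min at RT, then streptavidin donor/nickel chelate acceptor beads (10 ug/mL) for 30 min.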
Hits are given with their value; n = inactive; u = inconclusive; x = not tested or not shown; [ ] = dose if it differs, or a comment. The call rests on the fitted dose curve; in most records, active means well fitted curve in the direction sought with a large enough effect; inconclusive means small, poorly fitted or top-dose-only effect, or another doubt; inactive means no such curve, though single readings can be large; an effect the other way counts as inactive or inconclusive.

SMILES	JMJD2A Tudor	ALOX12 inh	G9a inh	PLK1 PBD inh	BAZ2B inh	HP1b chromo inh
COc1ccccc1/C=C/C=N/n1c(C2CCCCC2)n[nH]c1=S	u	u	3.2µM	u	n	u
Cc1ccc(-n2c(-c3cccc(C)c3)n[nH]c2=S)cc1	20µM	u	n	n	n	n
Cc1ccc(S(=O)(=O)n2nc(OC(=O)c3cccs3)cc2N)cc1	n	n	n	n	u	n
S=C(Nc1cccc2ccccc12)N[C@H]1CO[C@H]2[C@@H]1OC[C@H]2OCc1ccccc1	x	63.1µM	x	x	x	x
COc1ccc(/C=C2\SC(=S)N(CCCC(=O)N3CCCCC3CCO)C2=O)cc1 (configuration not stated)	35µM	n	n[0.0925 µM]	n	7.9µM	n
O=C(/C=C/c1ccco1)N(Cc1cccs1)C1CC1	x	35µM	x	x	x	x
CC(=O)c1cc(NC(=O)c2ccc(C)cc2)c(=O)oc1C	20µM	n	18µM	11µM	n	n
COc1ccc2c(ccc[n+]2CC(=O)c2ccccc2)c1	n	n	n	n	n	n
COc1ccccc1C(=O)n1nc(-c2ccco2)nc1SC	n	n	u	10.6µM	n	n
CC1(c2ccccc2)N(Cc2ccc(O)cc2)C(=O)OC12CCN(Cc1c[nH]c3ccccc13)CC2 (configuration not stated)	x	45µM	x	x	x	x
COc1cc([C@@H]2c3cc4c(cc3[C@@H](O[C@@H]3O[C@@H]5CO[C@@H](C)O[C@H]5[C@H](O)[C@H]3O)[C@H]3COC(=O)[C@H]23)OCO4)cc(OC)c1O	n	n	x	n	x	n
CC1CCN(S(=O)(=O)c2ccc(Cl)cc2)CC1	n	n	n	n	n	n
COc1ccccc1-n1c(CNC(=O)c2ccco2)n[nH]c1=S	u	n	25µM	n	n	n
C=CCNC(=S)N1CCOCC1	n	n	x	n	n	n
NC(=O)C1(c2nc(C3CCOC3)nn2-c2cccc3cccnc23)CC1 (configuration not stated)	x	n	x	x	x	x
OCCNCC(O)Cn1c2ccccc2c2ccccc21 (configuration not stated)	n	n	n	n	n	n
COc1ccc(-c2cccc(-c3cc(=O)oc4cc(OC)c(OC)c(OC)c34)c2)cc1	n	n	u	n	x	n
CC(O)CSc1nc2c(c(=O)[nH]c(=O)n2C)n1CC(O)COc1ccccc1 (configuration not stated)	n	u	11.2µM	26.7µM	n	n
CCCn1c(C)cc(C(=O)Cn2c(Cl)nc3c2c(=O)n(C)c(=O)n3C)c1C	x	n	x	x	x	x
COc1ccc(O)c(-c2cc(-c3ccc(F)cc3)n[nH]2)c1	u	n	u	n	u	n
CC(C)C[C@H]1COC(c2ccc(Br)cc2)=N1	x	x	n	x	x	x
C=CCn1c(SCCCc2ccccc2)nc2c1c(=O)[nH]c(=O)n2C	n	n	45µM	n	n	n
CCn1c(NC(=S)Nc2ccccc2)nc2ccccc21	u	u	n	n	5.6µM	n
COc1ccccc1N1CCN(c2nc(N)c(C#N)c(CC#N)c2C#N)CC1	u	n	50µM	n	n	n
CCCCc1nc2ccccc2c(NC(=O)CN(CC)CC)c1CCC	28µM	u	32µM	n	56µM	u
SMILES	JMJD2A Tudor	ALOX12 inh	G9a inh	PLK1 PBD inh	BAZ2B inh	HP1b chromo inh
CSc1cccc(NC(=O)C(C)Sc2ccc(C)cc2)c1 (configuration not stated)	n	n	n	n	n	n
CN1C(=O)/C(=C/c2ccc(O)c([N+](=O)[O-])c2)NC1=S	n	n	40µM	n	u	n
O=C(c1ccc2c(c1)OCO2)N1C[C@@H](CO)[C@H](c2ccccn2)C1	x	n	x	x	x	x
O=C(O)c1ccc(N=Cc2c(O)ccc3ccccc23)cc1	u	n	1.1µM	n	n	n
Cc1nc(CN2CCCCC2)c(O)c(=O)[nH]1	25µM	n	x	n	x	n
Cc1oc2c(c1C(=O)c1ccccc1)C(=O)C(=O)c1ccccc1-2	u	u	u	u	45µM	n
Cn1nc(C(=O)OCC(=O)C(C)(C)C)c2ccccc2c1=O	x	n	x	x	x	x
CCC(C)NCc1ccc(C(=O)OC)o1 (configuration not stated)	u	u	n[12.7 µM]	24µM	n	u
COc1cccc(CNC(=O)CSc2nc3ccccc3nc2Cc2ccccc2)c1	n	n	n	x	n	n
CC1(C)CC(N2CCCCC2)=CC(=NCCCN2CCOCC2)C1	x	22.4µM	x	x	x	x
CN1CCN(NC(=O)CN2C(=O)/C(=C/c3ccccc3F)SC2=S)CC1	x	n	50µM	x	u	x
Cc1cccc(C)c1NC(=O)CCCSc1nnc(-c2ccco2)o1	n	n	n	n	n	n
COc1cccc(CNC(=O)CN(C)S(=O)(=O)c2ccc3[nH]c4c(c3c2)CCCC4)c1	u	n	13µM	x	n	n
CCCc1nc2c3ccccc3ccn2c1Cc1cccc(Cl)c1	x	u	x	n	x	x
COc1cc(CN2CCCCCC2)cc(Br)c1O	22.4µM	u	u	n	70.8µM	u
CCN(C[C@H]1N[C@@](CC)(C(=O)OC)[C@H]2C(=O)N(C)C(=O)[C@@H]12)C(=O)c1ccc(F)cc1	n	n	x	n	x	n
CCn1c(SCC(=O)NCc2ccco2)nnc1-c1ccncc1	x	x	n	x	n	x
CCOC(=O)c1ccc(NC(=O)c2nc(S(=O)(=O)Cc3ccccc3)ncc2Cl)cc1	n	n	22µM	12µM	n	n
Cc1cc(SCC(=O)NCCN2C(=O)CSC2=O)nc2c(C)cccc12	n	n	n	n	n	n
Cn1c(N2CCOCC2)nc(-c2ccccc2)c1-c1ccccc1	n	n	50.1µM	n	u	n
Cc1nc(C)c(C(=O)Nc2nc3c(C)cccc3s2)o1	35.5µM	u	14.1µM	23.8µM	35.5µM	u
Cn1cccc1/C=N/n1c(-c2ccc(Cl)cc2Cl)n[nH]c1=S	79µM	u	u	n	45µM	n

High-throughput results: PubChem, National Center for Advancing Translational Sciences (NCATS)
